A selection: hits, their analogues and other compounds. The true share with any hit is near 0.89%.
MEP2-GFP yeast: modulators of TOR pathway MEP2-GFP in S. cerevisiae. S. cerevisiae MEP2-GFP strain, flow cytometry GFP, 3 h; 100% = DMSO control level. 0.51% of 330,000 active. AID 2016. GFP response vs DMSO, % at 10 µM;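 active = GFP response versus DMSO above a set limit, roughly screen mean plus 3 SD, cut at about 180% in these data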;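 also: median GFP fluorescence of the barcode-gated MEP2-GFP cells per well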
AGP1-GFP MLPCN: yeast TOR pathway AGP1-GFP modulation | S. cerevisiae AGP1-GFP multiplex flow cytometry, 3 h; GFP as percent of DMSO wells | GFP response vs DMSO, % at 10 µM | 0.02% of 320,000 active;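 active = GFP response relative to DMSO above a set limit, near screen average plus 3 SD, cut at about 150% in these data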;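 also: median GFP channel fluorescence of the gated AGP1 strain per well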
LAP4-GFP MLPCN: yeast TOR pathway LAP4-GFP modulation; S. cerevisiae LAP4-GFP multiplex, flow cytometry GFP, 3 h; median GFP as percent of DMSO wells; GFP response vs DMSO, % at 10 µM; 0.34% of 320,000 active; AID 2023;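 active = GFP response vs DMSO above a set limit, about the screen mean plus 3 SD, cut at about 150% in these data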
RPL19A-GFP yeast: yeast TOR pathway RPL19A-GFP modulation; S. cerevisiae RPL19A-GFP strain, flow cytometry, 3 h; active compounds read low; percent response vs DMSO, % at 10 µM; 0.3% of 330,000 active;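 active = percent response vs DMSO below 50%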;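 also: median channel GFP fluorescence of the barcoded RPL19A-GFP strain; ratio of sample median GFP to plate DMSO average so 100% = DMSO; lower means less RPL19A-GFP as with rapamycin TOR inhibition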
CIT2 TOR yeast: alters CIT2-GFP fluorescence in TOR pathway yeast screen; S. cerevisiae CIT2-GFP strain, flow cytometry, 3 h; 100 means same as DMSO wells; GFP response vs DMSO, % at 10 µM; 0.065% of 320,000 active;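 active = GFP response relative to DMSO above a set limit, near the screen mean plus 3 SD, cut at about 150% in these data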;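 also: ratio of well median GFP fluorescence to mean of DMSO wells on the plate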
LAP4 cherry2: second confirmation of modulators of TOR reporter LAP4-GFP in yeast | S. cerevisiae LAP4-GFP strain, flow cytometry GFP, 3 h | GFP response vs DMSO, % at 10 µM | 20% of 590 active | shares compounds with LAP4-GFP MLPCN;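 active = GFP signal as percent of the solvent control above about 150%, meaning raised reporter expression, limit read from the data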;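 also: ratio of well median GFP fluorescence to plate DMSO mean so 100% = DMSO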
MEP2-GFP pick2: yeast MEP2-GFP modulation, second cherry pick; shares compounds with LAP4-GFP MLPCN; S. cerevisiae MEP2-GFP strain, flow cytometry GFP, 3 h; GFP response vs DMSO, % at 10 µM; 10% of 590 active;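 active = GFP signal above 150% of the solvent control wells, that is a rise of more than half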;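 also: median channel GFP fluorescence of all gated yeast cells per well; ratio of median GFP to plate DMSO average so 100% = DMSO level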
RPL19A-GFP pick2: yeast RPL19A-GFP TOR reporter modulation, second cherry pick; shares compounds with LAP4-GFP MLPCN; S. cerevisiae RPL19A-GFP strain, flow cytometry GFP, 3 h; active compounds read low; 100% means same as DMSO wells; 3% of 590 active; GFP response vs DMSO, % at 10 µM; AID 2623;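 active = under 65% GFP response relative to DMSO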;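 also: median GFP channel fluorescence per well over the all cells gate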
CIT2 GFP CP2: second confirmation of modulators of TOR reporter CIT2-GFP in yeast. GFP response vs DMSO, % at 10 µM. 8% of 590 active. S. cerevisiae CIT2-GFP strain, flow cytometry GFP, 3 h; DMSO control wells read 100%. shares compounds with LAP4-GFP MLPCN;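 active = GFP response vs DMSO above about 150%, limit read from the data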;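 also: median green fluorescence per well over all gated yeast cells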
AGP1 GFP CP2: yeast AGP1-GFP TOR reporter modulation, second cherry pick; shares compounds with LAP4-GFP MLPCN; S. cerevisiae AGP1-GFP strain, flow cytometry GFP, 3 h; percent response vs DMSO, % at 10 µM; 590 tested, under 10 active; AID 2643;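 active = over 150 percent of DMSO response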;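 also: median GFP channel fluorescence over all cells without mother daughter split; sample median GFP divided by mean DMSO control so 100% equals DMSO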
s288c autofluor: counter-screen for compound autofluorescence in yeast s288c cells; shares compounds with LAP4-GFP MLPCN; S. cerevisiae s288c, 520 nm autofluorescence, flow cytometry, 3 h; active compounds read high; zero means same as solvent-only cells; fluorescence change (kMESF span) at 33 µM; 610 tested, under 10 active;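 active = fluorescence span over the dose series, or activity score, above about 33, limit read from the data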
Yeast autofl DR: counter-screen for autofluorescence of TOR hits in yeast s288c. shares compounds with LAP4-GFP MLPCN. 110 tested, under 10 active. S. cerevisiae s288c parental, compound autofluorescence, flow cytometry, 3 h. fluorescence change (span) at 33 µM;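 active = fluorescence change span, or the activity score built from it, above 25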
TORC1 bypass: wildtype yeast growth loss with TORC1 bypass cells unaffected; shares compounds with LAP4-GFP MLPCN; S. cerevisiae BY4741 spot growth rating, 48-72 h; active compounds read low; growth rating (0-3) at 30 µM; 120 tested, under 10 active; AID 504456;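 active = growth rating at most 1 for wild type yeast while the TORC1 bypass strain still grows fully, rated 3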
Active calls of the source: *; x = no result given.

SMILES	MEP2-GFP yeast	AGP1-GFP MLPCN	LAP4-GFP MLPCN	RPL19A-GFP yeast	CIT2 TOR yeast	LAP4 cherry2	MEP2-GFP pick2	RPL19A-GFP pick2	CIT2 GFP CP2	AGP1 GFP CP2	s288c autofluor	others
Cc1cc(NC(=O)CN2C(=O)NC3(CCC(C)CC3)C2=O)no1 (configuration not stated)	107	104	109	103	95	x	x	x	x	x	x
COc1ccc(-c2cc(C(F)(F)F)nc(S(C)(=O)=O)n2)cc1	146	114	155*	97	84	x	x	x	x	x	0.62
O=C(Nc1nnc(-c2ccc(F)cc2)o1)c1cccc([N+](=O)[O-])c1	111	103	164*	98	99	x	x	x	x	x	0.2
Cc1cccc(OCCN2CSC(=S)N(C)C2)c1	99	103	160*	84	83	x	x	x	x	x	0.3
CCN(CC)Cc1c(C(=O)N/N=C/c2cccc3ccccc23)nnn1-c1nonc1N	112	96	102	99	106	x	x	x	x	x	x
N/C(=N\OC(=O)c1cc(Br)ccc1Cl)c1ccccn1	104	90	208*	89	117	x	x	x	x	x	1.2
O=C(Nc1nnc(-c2ccc3c(c2)CCCC3)o1)c1ccc(Cl)cc1Cl	109	35	84	56	53	153*	211*	105	161*	94	0.41
CC(C)(C)NC(=O)C(c1ccc(F)cc1)N(C(=O)CCC(=O)Nc1ccccn1)C1CCCC1 (configuration not stated)	103	102	96	97	101	x	x	x	x	x	x
CCOC(=O)[C@@H]1[C@H]2COc3ccc(Br)cc3[C@H]2N2C(=O)N(c3ccc(C(F)(F)F)cc3)C(=O)[C@]12C	104	103	107	99	93	x	x	x	x	x	x
COCCCNC(=O)c1c(N)n(-c2ccccc2)c2nc3ccccc3nc12	106	x	x	93	x	x	x	x	x	x	x
CC(=O)Nc1ncnc2c1c(-c1ccc(Cl)cc1)nn2C(C)(C)C	88	85	146	64	55	113	107	59*	68	79	-0.91	Yeast autofl DR=0.14;TORC1 bypass=3
CCc1cccc(N=c2c([N+](=O)[O-])nn(-c3ccc(Cl)cc3)n2O)c1	114	107	112	102	96	x	x	x	x	x	x
O=S1(=O)C=C(Sc2nc3ccccc3s2)c2ccccc21	91	90	172*	92	87	175*	106	104	141	94	0.2
CCOC(=O)N1CCN(C(=O)CN(c2ccc(Oc3ccccc3)cc2)S(C)(=O)=O)CC1	95	91	94	95	96	x	x	x	x	x	x
Cc1ccc(C(=O)/C=C/C(=O)c2ccc(C)cc2)cc1	93	84	168*	97	93	x	x	x	x	x	0.61
O=S(=O)(CCN(CCS(=O)(=O)C(F)(F)F)CC1CCCO1)C(F)(F)F (configuration not stated)	95	79	243*	90	102	x	x	x	x	x	0.62	Yeast autofl DR=0.24;TORC1 bypass=3
O=C1C=CC(=O)N1Cc1ccccc1	91	81	159*	94	72	114	129	105	124	106	x
Cc1ccc2nc(/C(C#N)=C/c3ccc(O)c(O)c3)[nH]c2c1	189*	109	148	115	150*	x	x	x	x	x	0.41
Nc1ccc(Br)c2c1C(=O)c1ccccc1C2=O	134	71	143	62	128	156*	113	80	126	94	0.1
CCOC(=O)C[C@H]1c2ccc(C(F)(F)F)cc2S(=O)(=O)N1C(C)C	94	92	104	102	97	x	x	x	x	x	x
COc1ccc(C(=O)NC(=S)NNC(=O)c2cccc(C)c2)cc1	98	96	111	107	97	x	x	x	x	x	x
Cc1ccc(NC(=O)Nc2cc(C)on2)cc1	98	95	112	99	88	x	x	x	x	x	x
NC(=O)COc1ccc(C(=O)/C=C2/C(=O)Nc3ccccc32)cc1	91	105	103	94	109	x	x	x	x	x	0.91
CCOc1cc(C(=O)Nc2ccc(S(=O)(=O)NC3=NCCCCC3)cc2)cc(Br)c1OC	108	107	111	101	103	x	x	x	x	x	x
C#CCn1cnc2c(cnn2-c2ccc(C)c(C)c2)c1=O	99	92	104	95	101	x	x	x	x	x	x
SMILES	MEP2-GFP yeast	AGP1-GFP MLPCN	LAP4-GFP MLPCN	RPL19A-GFP yeast	CIT2 TOR yeast	LAP4 cherry2	MEP2-GFP pick2	RPL19A-GFP pick2	CIT2 GFP CP2	AGP1 GFP CP2	s288c autofluor	others
CCCN(CC(=O)Nc1cc(Cl)cc(Cl)c1)CC(=O)Nc1ccc(F)c(F)c1F	105	90	93	96	89	x	x	x	x	x	x
Cc1cc(C)nc(SC2=CS(=O)(=O)c3ccccc32)n1	107	105	108	99	99	x	x	x	x	x	x
COc1ccc(CC(=O)NNC(=O)c2cc(C)oc2C)cc1OC	103	106	99	103	100	x	x	x	x	x	x
Cc1cccc(N=C2NC(=O)/C(=C/C=C/c3ccco3)S2)c1C	100	91	162*	96	112	190*	122	112	118	98	3.4
O=C(OCn1ncc(Br)c(Br)c1=O)c1c(F)cccc1F	85	93	227*	87	81	x	x	x	x	x	0.31	Yeast autofl DR=0.15;TORC1 bypass=3
CC1=C/C(=N\OS(=O)(=O)c2ccccc2)C(C)=CC1=O	107	97	234*	87	87	x	x	x	x	x	15
